Activity calls are given as the source filed them. How the source made its calls: active means hit-call score of the fitted dose curve at least 0.9, where 1 is the maximum; inactive means score below 0.9.
What was measured:
Settings in all cases: mRNA level, 48 h; actives raise or lower the signal
[1] = read-out: DNA damage-inducible transcript 3 (DDIT3), DDIT3 (gene 1649); assay: LTEA_HepaRG_DDIT3: Life Technologies and Expression Analysis (LTEA) Assay for DNA damage-inducible transcript 3 (DDIT3) using HepaRG (AID 2283488)
Summary of the method: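 Changes in DDIT3 transcript, in either direction relative to 0.5% DMSO vehicle, were quantified by TaqMan qRT-PCR after 48 h chemical exposure of HepaRG cells at 8 concentrations, maximum 100 uM.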

[2] = read-out: Pro-epidermal growth factor (Homo sapiens) (UniProt P01133); assay: LTEA_HepaRG_EGF: Life Technologies and Expression Analysis (LTEA) Assay for Epidermal growth factor (EGF) using HepaRG (AID 2283489)
Summary of the method: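 Differentiated human HepaRG cells, plated 48 h then switched to serum-free induction medium, were exposed for 48 h to test chemicals (8-point half-log series, top 100 uM, 0.5% DMSO). EGF mRNA was quantified by qRT-PCR, normalized to ACTB, GAPDH, POLR2A.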

[3] = read-out: Early growth response protein 1 (EGR1) transcription factor, EGR1 (gene 1958); assay: LTEA_HepaRG_EGR1: Life Technologies and Expression Analysis (LTEA) Assay for Early growth response protein 1 (EGR1) transcription factor using HepaRG (AID 2283490)
Summary of the method: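 Differentiated human HepaRG cells in serum-free induction medium were exposed in duplicate for 48 h to eight concentrations (top 100 uM, half-log steps) in 0.5% DMSO. EGR1 mRNA was quantified by qRT-PCR, normalized to ACTB, GAPDH and POLR2A, and fitted bidirectionally versus DMSO.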

[4] = read-out: Ezrin (EZR), EZR (gene 7430); assay: LTEA_HepaRG_EZR: Life Technologies and Expression Analysis (LTEA) Assay for Ezrin (EZR) using HepaRG (AID 2283491)
Summary of the method: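 EZR transcript levels came from Fluidigm qRT-PCR and were normalized to three housekeeping genes after 48 h chemical exposure of HepaRG cells. Dosing used an 8-point half-log series with a 100 uM top concentration in 0.5% DMSO, tested in duplicate; both directions were fitted versus vehicle.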

CYP3A5 (gene 1577) = assay: LTEA_HepaRG_CYP3A5: Life Technologies and Expression Analysis (LTEA) Assay for CYP3A5 using HepaRG (AID 2283493)
Summary of the method: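 mRNA induction or loss of CYP3A5 assessed in HepaRG after 48 h dosing, 100 uM top concentration, duplicate wells; TaqMan qRT-PCR with ACTB, GAPDH, POLR2A normalization; 0.5% DMSO as negative control.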

[5] = read-out: Fatty Acid-Binding Protein 1 (FABP1), FABP1 (gene 2168); assay: LTEA_HepaRG_FABP1: Life Technologies and Expression Analysis (LTEA) Assay for Fatty Acid-Binding Protein 1 (FABP1) using HepaRG (AID 2283494)
Summary of the method: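 Differentiated human HepaRG cells were exposed in duplicate for 48 h in serum-free induction medium to 8-point half-log concentration series topping at 100 uM in 0.5% DMSO. FABP1 mRNA measured by TaqMan qRT-PCR, normalized to ACTB/GAPDH/POLR2A; bidirectional fit versus DMSO.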

[6] = read-out: Cytochrome P450 4A22 (Homo sapiens) (UniProt Q5TCH4); assay: LTEA_HepaRG_CYP4A22: Life Technologies and Expression Analysis (LTEA) Assay for Cytochrome P450 4A22 (CYP4A22) using HepaRG (AID 2283495)
Summary of the method: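 qRT-PCR of CYP4A22 mRNA (Fluidigm TaqMan, normalized to three housekeeping genes) after 48 h chemical exposure of HepaRG cells; 8-point half-log series, top 100 uM, 0.5% DMSO vehicle. Bidirectional curve fitting vs DMSO baseline.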

[7] = read-out: Glutathione S-Transferase (GSTA2), GSTA2 (gene 2939); assay: LTEA_HepaRG_GSTA2: Life Technologies and Expression Analysis (LTEA) Assay for Glutathione S-Transferase (GSTA2) using HepaRG (AID 2283497)
Summary of the method: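 Human HepaRG cells, plated 48 h, then exposed in serum-free induction medium for 48 h to eight half-log concentrations up to 100 uM in 0.5% DMSO, duplicate. GSTA2 mRNA by qRT-PCR, normalized to ACTB/GAPDH/POLR2A; bidirectional fit versus DMSO.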

[8] = read-out: growth arrest and DNA damage 45 (GADD45G), GADD45G (gene 10912); assay: LTEA_HepaRG_GADD45G: Life Technologies and Expression Analysis (LTEA) Assay for growth arrest and DNA damage 45 (GADD45G) using HepaRG (AID 2283499)
Summary of the method: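 Differentiated human HepaRG cells in serum-free induction medium were exposed for 48 h to 8 half-log concentrations up to 100 uM in 0.5% DMSO, in duplicate. GADD45G mRNA was measured by TaqMan qRT-PCR, normalised to ACTB, GAPDH and POLR2A, and fitted bidirectionally against DMSO.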

[9] = read-out: Glutamate-cysteine ligase regulatory (GCLM), GCLM (gene 2730); assay: LTEA_HepaRG_GCLM: Life Technologies and Expression Analysis (LTEA) Assay for Glutamate-cysteine ligase regulatory (GCLM) using HepaRG (AID 2283500)
Summary of the method: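 Human liver HepaRG cultures receive test chemicals for 48 hours at up to 100 uM in 0.5% DMSO. GCLM expression is measured by qRT-PCR and analysed for increases or decreases against vehicle.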

[10] = read-out: Glutathione S-transferase M3 (GSTM3), GSTM3 (gene 2947); assay: LTEA_HepaRG_GSTM3: Life Technologies and Expression Analysis (LTEA) Assay for Glutathione S-transferase M3 (GSTM3) using HepaRG (AID 2283501)
Summary of the method: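 Differentiated HepaRG cells in serum-free induction medium were exposed in duplicate for 48 h to 8 half-log concentrations up to 100 uM in 0.5% DMSO. GSTM3 mRNA was measured by TaqMan qRT-PCR, normalized to ACTB/GAPDH/POLR2A, and fitted bidirectionally versus DMSO.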

[11] = read-out: Hypoxia-inducible factor 1-alpha (Homo sapiens) (UniProt Q16665); assay: LTEA_HepaRG_HIF1A: Life Technologies and Expression Analysis (LTEA) Assay for Hypoxia-inducible factor 1 (HIF1A) Trancription factor using HepaRG (AID 2283503)
Summary of the method: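 HepaRG, 48 h exposure, 8-pt half-log series from 100 uM, 0.5% DMSO vehicle, duplicates. Readout: HIF1A transcript by qRT-PCR (Fluidigm array), housekeeping-normalised. Bidirectional curve fit vs DMSO baseline.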

[12] = read-out: 3-Hydroxy-3-Methylglutaryl-CoA Synthase 2 (HMGCS2), HMGCS2 (gene 3158); assay: LTEA_HepaRG_HMGCS2: Life Technologies and Expression Analysis (LTEA) Assay for 3-Hydroxy-3-Methylglutaryl-CoA Synthase 2 (HMGCS2) using HepaRG (AID 2283504)
Summary of the method: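 Differentiated human HepaRG cells were exposed in duplicate for 48 h in serum-free induction medium to eight concentrations (top 100 uM, half-log steps, 0.5% DMSO). HMGCS2 mRNA was quantified by TaqMan qRT-PCR, normalised to ACTB, GAPDH and POLR2A, then fitted bidirectionally against DMSO.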

[13] = read-out: Insulin Like Growth Factor 1 (IGF1), IGF1 (gene 3479); assay: LTEA_HepaRG_IGF1: Life Technologies and Expression Analysis (LTEA) Assay for Insulin Like Growth Factor 1 (IGF1) using HepaRG (AID 2283506)
Summary of the method: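 Using human HepaRG liver cells, IGF1 transcript induction or suppression is measured 48 h after dosing across eight concentrations capped at 100 uM. Values derive from bidirectional concentration-response fitting with DMSO as baseline.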

[14] = read-out: Intercellular Adhesion Molecule 1 (ICAM1), ICAM1 (gene 3383); assay: LTEA_HepaRG_ICAM1: Life Technologies and Expression Analysis (LTEA) Assay for Intercellular Adhesion Molecule 1 (ICAM1) using HepaRG (AID 2283507)
Summary of the method: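 Differentiated HepaRG cells in serum-free induction medium were exposed in duplicate for 48 h to eight half-log concentrations up to 100 uM in 0.5% DMSO. Transcript levels were measured by qRT-PCR normalized to ACTB, GAPDH and POLR2A; bidirectional fits relative to DMSO.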

[15] = read-out: Cytochrome P450 3A7 (Homo sapiens) (UniProt P24462); assay: LTEA_HepaRG_CYP3A7: Life Technologies and Expression Analysis (LTEA) Assay for CYP3A7 using HepaRG (AID 2283492)
Summary of the method: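 HepaRG cells plated 48 h, then dosed in serum-free induction medium for 48 h at 8 concentrations (top 100 uM, half-log steps, 0.5% DMSO). CYP3A7 mRNA by qRT-PCR, normalised to ACTB/GAPDH/POLR2A; bidirectional fit versus DMSO.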

[16] = read-out: Heat shock 70 kDa protein 1 (HSPA1A), gene 3303; assay: LTEA_HepaRG_HSPA1A: Life Technologies and Expression Analysis (LTEA) Assay for Heat shock 70 kDa protein 1 (HSPA1A) using HepaRG (AID 2283502)
Summary of the method: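 HSPA1A induction in human HepaRG liver cells is measured after 48 h of chemical treatment (100 uM maximum, 0.5% DMSO vehicle). Expression comes from qRT-PCR normalized to endogenous controls.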

HGF (gene 3082) = assay: LTEA_HepaRG_HGF: Life Technologies and Expression Analysis (LTEA) Assay for Hepatocyte Growth Facto (HGF) using HepaRG (AID 2283505)
Summary of the method: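 Differentiated human HepaRG cells in serum-free induction medium were exposed in duplicate for 48 h to eight concentrations (top 100 uM, half-log steps, 0.5% DMSO). HGF mRNA was quantified by qRT-PCR, normalized to ACTB, GAPDH and POLR2A.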

[17] = read-out: Glutamate-cysteine ligase catalytic (GCLC), GCLC (gene 2729); assay: LTEA_HepaRG_GCLC: Life Technologies and Expression Analysis (LTEA) Assay for Glutamate-cysteine ligase catalytic (GCLC) using HepaRG (AID 2283498)
Summary of the method: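 Differentiated human HepaRG cells, plated 48 h then switched to serum-free induction medium, were exposed in duplicate for 48 h to 8 half-log concentrations topping at 100 uM in 0.5% DMSO. GCLC mRNA was quantified by qRT-PCR against ACTB, GAPDH and POLR2A.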

[18] = read-out: Cytochrome P450 7A1 (Homo sapiens) (UniProt P22680); assay: LTEA_HepaRG_CYP7A1: Life Technologies and Expression Analysis (LTEA) Assay for Cytochrome P450 7A1 (CYP7A1) using HepaRG (AID 2283496)
Summary of the method: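 Gene expression endpoint in human HepaRG liver cells treated for 48 h with test chemicals (up to 100 uM, 0.5% DMSO). Values come from bidirectional concentration-response fitting versus DMSO.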

Measured: AC50

Chain of Hypoxia-inducible factor 1-alpha (Homo sapiens) (Q16665 whole entry, looked up): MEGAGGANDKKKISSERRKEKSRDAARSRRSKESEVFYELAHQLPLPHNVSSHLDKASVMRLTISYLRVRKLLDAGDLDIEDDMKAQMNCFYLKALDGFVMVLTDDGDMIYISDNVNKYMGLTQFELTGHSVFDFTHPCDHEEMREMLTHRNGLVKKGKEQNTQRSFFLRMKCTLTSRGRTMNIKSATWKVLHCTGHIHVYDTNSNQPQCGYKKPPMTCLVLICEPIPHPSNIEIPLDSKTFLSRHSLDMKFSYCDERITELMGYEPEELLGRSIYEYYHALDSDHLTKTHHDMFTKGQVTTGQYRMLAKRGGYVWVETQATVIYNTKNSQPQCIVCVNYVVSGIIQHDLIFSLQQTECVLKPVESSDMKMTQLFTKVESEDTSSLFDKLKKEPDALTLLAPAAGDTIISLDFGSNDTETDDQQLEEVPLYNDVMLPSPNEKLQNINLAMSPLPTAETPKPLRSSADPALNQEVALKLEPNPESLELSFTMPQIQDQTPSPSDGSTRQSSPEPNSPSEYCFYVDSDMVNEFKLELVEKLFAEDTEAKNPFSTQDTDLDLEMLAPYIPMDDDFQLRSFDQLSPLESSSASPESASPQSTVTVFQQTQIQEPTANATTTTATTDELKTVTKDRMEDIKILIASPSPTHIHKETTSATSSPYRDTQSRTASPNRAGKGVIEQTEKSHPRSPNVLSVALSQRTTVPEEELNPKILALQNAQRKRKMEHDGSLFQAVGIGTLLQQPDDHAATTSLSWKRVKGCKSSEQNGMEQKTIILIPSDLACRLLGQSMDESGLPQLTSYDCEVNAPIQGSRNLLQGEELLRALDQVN
Chain of Cytochrome P450 3A7 (Homo sapiens) (P24462 whole entry, looked up): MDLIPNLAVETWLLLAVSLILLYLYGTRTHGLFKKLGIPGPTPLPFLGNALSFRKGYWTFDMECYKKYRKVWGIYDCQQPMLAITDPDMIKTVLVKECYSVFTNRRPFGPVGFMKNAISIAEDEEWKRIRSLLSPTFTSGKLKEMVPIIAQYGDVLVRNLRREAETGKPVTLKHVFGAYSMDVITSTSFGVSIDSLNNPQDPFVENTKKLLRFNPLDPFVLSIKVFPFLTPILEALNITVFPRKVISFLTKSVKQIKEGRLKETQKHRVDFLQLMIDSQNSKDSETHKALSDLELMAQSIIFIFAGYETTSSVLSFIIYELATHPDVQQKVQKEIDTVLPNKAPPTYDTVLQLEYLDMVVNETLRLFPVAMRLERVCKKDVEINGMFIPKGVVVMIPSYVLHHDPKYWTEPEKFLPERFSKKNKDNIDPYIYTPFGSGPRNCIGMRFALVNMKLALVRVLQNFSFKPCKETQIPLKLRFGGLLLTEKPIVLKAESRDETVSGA

Cc1cc(NC(=O)C(=O)O)cc(C)c1Oc1ccc(O)c2c1CCC2
active: CYP3A5 (gene 1577) 97.3 nM | [5] 27.9 nM | [6] 30.7 nM | [7] 75600 nM | [11] 21 nM | [12] 4.23 nM | [13] 22 nM
not listed: [15] | [16] | HGF (gene 3082) | [17] | [18]
inactive: all other assays above

CC=Cc1ccc(O)c(OC)c1
not listed: [17] | [18]
inactive: all other assays above

CCCCCCCC=O
active: [1] 9920 nM
not listed: [16] | [18]
inactive: all other assays above

NS(=O)(=O)c1cc2c(cc1Cl)NCNS2(=O)=O
not listed: [3] | [11] | [15] | [16] | HGF (gene 3082) | [17]
inactive: all other assays above

Cc1ccc(Cl)cc1
not listed: [1] | HGF (gene 3082) | [17]
inactive: all other assays above

Cc1ccccc1Cl
not listed: [3] | [15] | HGF (gene 3082)
inactive: all other assays above

COc1ccc(C)cc1N
not listed: [1] | [16] | HGF (gene 3082) | [17]
inactive: all other assays above

CCCCc1ccc2c(n1)[C@@H](c1ccc(OC)cc1C[C@H](C)C(=O)O)[C@H](C(=O)O)[C@H]2c1ccc2c(c1)OCO2
not listed: [3] | [15] | [16]
inactive: all other assays above
